The results in this text go back to PubChem BioAssay (Tox21).

Results filed as inconclusive are left out. A call without a number means that no potency is given here. Active and inactive are the calls of the source. Unless noted, the call rests on the fitted dose curve.

Thyrotropin receptor (Homo sapiens), sequence (P16473 whole entry, looked up): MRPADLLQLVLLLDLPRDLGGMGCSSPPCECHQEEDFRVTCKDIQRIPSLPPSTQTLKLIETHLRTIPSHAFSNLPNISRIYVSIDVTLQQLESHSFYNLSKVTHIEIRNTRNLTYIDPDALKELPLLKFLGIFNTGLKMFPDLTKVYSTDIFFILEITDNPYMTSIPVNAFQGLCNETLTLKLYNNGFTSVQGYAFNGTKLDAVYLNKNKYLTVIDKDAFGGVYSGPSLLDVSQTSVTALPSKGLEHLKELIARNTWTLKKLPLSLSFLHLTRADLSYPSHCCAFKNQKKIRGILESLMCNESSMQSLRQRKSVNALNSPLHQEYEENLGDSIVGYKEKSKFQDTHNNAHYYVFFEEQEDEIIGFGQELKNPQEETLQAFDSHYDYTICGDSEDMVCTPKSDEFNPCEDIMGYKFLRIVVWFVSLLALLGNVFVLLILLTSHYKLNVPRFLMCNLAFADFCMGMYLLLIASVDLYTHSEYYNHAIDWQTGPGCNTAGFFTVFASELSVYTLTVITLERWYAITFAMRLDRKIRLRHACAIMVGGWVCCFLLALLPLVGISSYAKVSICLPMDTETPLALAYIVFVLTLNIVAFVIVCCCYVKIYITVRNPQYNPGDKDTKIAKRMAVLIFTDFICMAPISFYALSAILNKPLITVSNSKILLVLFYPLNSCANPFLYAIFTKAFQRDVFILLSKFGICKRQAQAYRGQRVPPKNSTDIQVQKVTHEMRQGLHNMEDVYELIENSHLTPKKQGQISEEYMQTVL

Test system in the first assay: not listed separately
Briefly: qHTS assay to identify small molecule agonists of the estrogen related receptor signaling pathway with the pleiotropic PPARgamma coactivator (PGC) from Tox21 10K library (AID 1224842; active means well fitted activation curve with a large enough effect in the repeat runs; further: nearly all actives have a fitted effect of over 15% in size). Conditions: PGC/ERR reporter cell line, luciferase ONE-Glo, 18 h; series mostly up to 92.4 µM. In outline:
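PGC/ERR reporter cell line, 2,000 cells per well, incubated 6 h at 37 C before 23 nL compound in DMSO was added. After 18 h at 37 C, One-Glo luminescence read following 30 min at room temperature.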
`C=C(C)C(=O)OCCOCCOC(=O)C(=C)C`: the Potency result is “inactive”.
Same read-out and setting: as for `c1ccc(C[n+]2cccc3ccccc32)cc1`, the entry is “inactive”; as for `CC1(C)[C@@H](OC(=O)CCC(=O)O)CC[C@]2(C)[C@H]3C(=O)C=C4[C@@H]5C[C@@](C)(C(=O)O)CC[C@]5(C)CC[C@@]4(C)[C@]3(C)CC[C@@H]12`, “inactive”; as for `CC(=O)Oc1ccc([N+](=O)[O-])cc1CCl`, “inactive”.
In the case of `CCCCCCCCCCCCCCN(CCO)CCO`, the Potency entry is “inactive”.
In the case of `C=C/C(C)=C/C/C=C(\C)CCC=C(C)C`, the Potency entry was “inactive”.
On to `Cc1ccc2c(Br)cc(Br)c(O)c2n1`, for which the Potency result was “inactive”.
The same measure, in the same setting: the entry for `CCCCCCC(C)(C)C(=O)O` is “inactive”; for `Cc1[nH]cnc1CN1CCc2c(c3ccccc3n2C)C1=O` it is “inactive”; for `Oc1cc2c(cc1O)[C@H]1c3ccc(O)c(O)c3OC[C@@]1(O)C2` it is “inactive”.
Same read-out and setting: the entry for `NCCNCCO` is “inactive”.

The next assay has as its target Thyrotropin receptor (Homo sapiens) (UniProt P16473). The assay is described as follows: qHTS assay to identify small molecule agonists of the thyroid stimulating hormone receptor (TSHR) signaling pathway (AID 1224843). Further: nearly all actives have a fitted effect of over 45% in size. To be noted: TSHR-HEK293 cells, cAMP HTRF, agonist mode, 30 min; series mostly up to 92.4 µM. In outline:
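Agonist-mode screen: TSHR HEK293 cells received test chemicals for half an hour at room temperature, then HTRF cAMP detection reagents for one hour prior to fluorescence measurement. Each chemical ran as a 15-concentration series, triplicated.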
On the technique in general: In qHTS, concentration-response curves come from the screen itself.
As for `Cc1ccc(Cl)c(Nc2ccccc2C(=O)O)c1Cl`, the Potency entry was “inactive”.
Still for that read-out and setting: the entry for `CC(C)(c1ccccc1)c1ccccc1` is “inactive”.
The same measure, in the same setting: the entry for `c1ccc(C[n+]2cccc3ccccc32)cc1` is “inactive”; for `CCC1CO1` (stereo unspecified) it is “inactive”; for `Cc1cscn1` it is “inactive”.
As for `CC1(C)S[C@@H]2[C@H](NC(=O)C(c3ccccc3)S(=O)(=O)O)C(=O)N2[C@H]1C(=O)O` (stereo partly specified), the Potency result was “inactive”.
Still for that read-out and setting: the entry for `CC1(C)[C@@H](OC(=O)CCC(=O)O)CC[C@]2(C)[C@H]3C(=O)C=C4[C@@H]5C[C@@](C)(C(=O)O)CC[C@]5(C)CC[C@@]4(C)[C@]3(C)CC[C@@H]12` is “inactive”; for `CC(=O)Oc1ccc([N+](=O)[O-])cc1CCl` it is “inactive”.
On the same count and under the same terms, as for `O[C@@H]1CO[C@H]2[C@@H]1OC[C@@H]2O`, the entry is “inactive”.
On to `O=c1[nH]ncc2ccccc12`, for which the Potency entry is “inactive”.
Same read-out and setting: as for `O=C(CCCN1CC=C(n2c(=O)[nH]c3ccccc32)CC1)c1ccc(F)cc1`, the entry is “inactive”; as for `C=C/C(C)=C/C/C=C(\C)CCC=C(C)C`, “inactive”.
The same measure, in the same setting: as for `CC1CC(C)C(=O)C1=O` (stereo unspecified), the entry is “inactive”; as for `Cc1ccc2c(Br)cc(Br)c(O)c2n1`, “inactive”.
On the same count and under the same terms, the entry for `CCC(OCCCOC)OC(C)=O` (stereo unspecified) is “inactive”; for `CCCCCCC(C)(C)C(=O)O` it is “inactive”.
Turning to `CCn1cc(C(=O)O)c(=O)c2cc(F)c(N3CCNCC3)cc21`, the Potency entry was “inactive”.
Same read-out and setting: as for `CCOc1ccccc1O[C@H](c1ccccc1)[C@H]1CNCCO1`, the entry is “inactive”.
Same read-out and setting: as for `O=C(OC(=O)c1ccccc1)c1ccccc1`, the entry is “inactive”; as for `O=C(O)CCC(=O)C(=O)O`, “inactive”.
Same read-out and setting: the entry for `NCCNCCO` is “inactive”.

Test system in a further assay: not listed separately
The assay is described as follows: qHTS assay to identify small molecule agonists of the hypoxia (HIF-1) signaling pathway - cell viability counter screen (AID 1224844). Further: nearly all actives have a fitted effect of over 50% in size. Further: potency means the concentration at half of the fitted maximal effect. To be noted: HRE-bla ME-180 viability, CellTiter-Glo luminescence, 17 h; series mostly up to 76.8 µM. In outline: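 In this counter screen, HRE-bla ME-180 cell viability after 17 hrs of compound exposure at 37C was read by CellTiter-Glo luminescence, multiplexed with the beta-lactamase reporter measurement.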
`Cc1ccc(Cl)c(Nc2ccccc2C(=O)O)c1Cl`: the Potency entry is “inactive”.
Still for that read-out and setting: the entry for `C=C(C)C(=O)OCCOCCOC(=O)C(=C)C` is “inactive”.
On to `c1ccc(C[n+]2cccc3ccccc32)cc1`, for which the Potency result was “inactive”.
Still for that read-out and setting: the entry for `CCC1CO1` (stereo unspecified) is “inactive”.
As for `Cc1cscn1`, the Potency result was “inactive”.
As to `CC1(C)S[C@@H]2[C@H](NC(=O)C(c3ccccc3)S(=O)(=O)O)C(=O)N2[C@H]1C(=O)O` (stereo partly specified), the Potency result is “inactive”.
On the same count and under the same terms, the figure for `CC(=O)Oc1ccc([N+](=O)[O-])cc1CCl` is 49 µM (active).
Same read-out and setting: the figure for `CCCCCCCCCCCCCCN(CCO)CCO` is 49 µM (active); for `O=C(/C=C/c1ccc(O)c(O)c1)O[C@@H]1C[C@@](OC(=O)/C=C/c2ccc(O)c(O)c2)(C(=O)O)C[C@@H](O)[C@@H]1O` it is “inactive”; for `O[C@@H]1CO[C@H]2[C@@H]1OC[C@@H]2O` it is “inactive”.
Turning to `O=c1[nH]ncc2ccccc12`, the Potency result was “inactive”.
Still for that read-out and setting: the entry for `O=C(CCCN1CC=C(n2c(=O)[nH]c3ccccc32)CC1)c1ccc(F)cc1` is “inactive”; for `CCOC(=O)c1ccc(C#Cc2ccc3c(c2)C(C)(C)CCS3)nc1` it is “inactive”; for `CCCCCCCCN` it is “inactive”.
Regarding `CC1CC(C)C(=O)C1=O` (stereo unspecified), the Potency entry is “inactive”.
As for `COC(=O)CCS`, the Potency result was “inactive”.
For the compound `CCC(OCCCOC)OC(C)=O` (stereo unspecified), the Potency result is “inactive”.
As to `CO[C@]1(NC(=O)CSC(F)F)C(=O)N2C(C(=O)O)=C(CSc3nnnn3CCO)CO[C@H]21`, the Potency result was “inactive”.
With `CCCCCCC(C)(C)C(=O)O`, the Potency result is “inactive”.
Still for that read-out and setting: as for `O=C1CCCCCCCCCCOCCCCO1`, the entry is “inactive”; as for `CCn1cc(C(=O)O)c(=O)c2cc(F)c(N3CCNCC3)cc21`, “inactive”; as for `CCOc1ccccc1O[C@H](c1ccccc1)[C@H]1CNCCO1`, “inactive”.
Consider `Cc1[nH]cnc1CN1CCc2c(c3ccccc3n2C)C1=O`, for which the Potency result is “inactive”.
Turning to `Oc1cc2c(cc1O)[C@H]1c3ccc(O)c(O)c3OC[C@@]1(O)C2`, the Potency entry was “inactive”.
Same read-out and setting: as for `O=C(OC(=O)c1ccccc1)c1ccccc1`, the entry is “inactive”; as for `Brc1cc(Br)c(Oc2cc(Br)c(Br)cc2Br)cc1Br`, 21.3 µM (active); as for `CCN(CC)CCNC(=O)COc1ccc(OC)cc1`, “inactive”.
On the same count and under the same terms, as for `NNC(=O)CP(=O)(c1ccccc1)c1ccccc1`, the entry is “inactive”; as for `C=C(C)CCCC(C)CCO` (stereo unspecified), “inactive”; as for `O=C(O)CCC(=O)C(=O)O`, “inactive”.
Still for that read-out and setting: as for `Nc1ccc(N=Nc2ccccc2)c(N)c1`, the entry is “inactive”; as for `COC(=O)CS`, “inactive”.
With `CC(=O)OCC[N+](C)(C)C`, the Potency result is “inactive”.
Still for that read-out and setting: as for `NCCNCCO`, the entry is “inactive”.

Test system in a further assay: not listed separately
The assay is described as follows: qHTS assay to identify small molecule agonists of H2AX (AID 1224845; active means well fitted activation curve with a large enough effect in the signal ratio in the repeat runs, not every such curve was filed as active; the % refers to the signal ratio). Conditions: CHO-K1 phospho-H2AX Ser139 HTRF, 3 h; series mostly up to 154 µM. The method in brief:
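Wild-type CHO-K1 cells, plated overnight, exposed 3hr at 37C to 15 concentrations (0.76% DMSO final). Lysed, then HTRF anti-pH2AX (S139) cryptate and anti-H2AX-d2 antibodies, 24 hr room temperature; 665/620 nm emission read.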
In the case of `Cc1ccc(Cl)c(Nc2ccccc2C(=O)O)c1Cl`, the Potency entry is “inactive”.
Same read-out and setting: as for `C=C(C)C(=O)OCCOCCOC(=O)C(=C)C`, the entry is “inactive”.
Still for that read-out and setting: as for `CC(C)(c1ccccc1)c1ccccc1`, the entry is “inactive”.
For the compound `c1ccc(C[n+]2cccc3ccccc32)cc1`, the Potency entry is “inactive”.
For the compound `CCC1CO1` (stereo unspecified), the Potency result is “inactive”.
Same read-out and setting: the entry for `Cc1cscn1` is “inactive”; for `CC1(C)S[C@@H]2[C@H](NC(=O)C(c3ccccc3)S(=O)(=O)O)C(=O)N2[C@H]1C(=O)O` (stereo partly specified) it is “inactive”.
Same read-out and setting: as for `CC1(C)[C@@H](OC(=O)CCC(=O)O)CC[C@]2(C)[C@H]3C(=O)C=C4[C@@H]5C[C@@](C)(C(=O)O)CC[C@]5(C)CC[C@@]4(C)[C@]3(C)CC[C@@H]12`, the entry is “inactive”; as for `CC(=O)Oc1ccc([N+](=O)[O-])cc1CCl`, “inactive”; as for `CCCCCCCCCCCCCCN(CCO)CCO`, “inactive”.
On to `O=c1[nH]ncc2ccccc12`, for which the Potency result is “inactive”.
On the same count and under the same terms, as for `O=C(CCCN1CC=C(n2c(=O)[nH]c3ccccc32)CC1)c1ccc(F)cc1`, the entry is “inactive”.
On the same count and under the same terms, the entry for `CC1CC(C)C(=O)C1=O` (stereo unspecified) is “inactive”.
Same read-out and setting: the entry for `COC(=O)CCS` is “inactive”; for `CCC(OCCCOC)OC(C)=O` (stereo unspecified) it is “inactive”; for `CO[C@]1(NC(=O)CSC(F)F)C(=O)N2C(C(=O)O)=C(CSc3nnnn3CCO)CO[C@H]21` it is “inactive”.
As for `CCCCCCC(C)(C)C(=O)O`, the Potency entry was “inactive”.
Still for that read-out and setting: as for `O=C1CCCCCCCCCCOCCCCO1`, the entry is “inactive”; as for `CCn1cc(C(=O)O)c(=O)c2cc(F)c(N3CCNCC3)cc21`, “inactive”.
Consider `CCOc1ccccc1O[C@H](c1ccccc1)[C@H]1CNCCO1`, for which the Potency result was “inactive”.
On the same count and under the same terms, the entry for `Cc1[nH]cnc1CN1CCc2c(c3ccccc3n2C)C1=O` is “inactive”; for `CCCCCCCC/C=C\CCCCCCCCCCCC(=O)O` it is “inactive”; for `Brc1cc(Br)c(Oc2cc(Br)c(Br)cc2Br)cc1Br` it is “inactive”.
Take `CCN(CC)CCNC(=O)COc1ccc(OC)cc1`: the Potency result was “inactive”.
As for `NNC(=O)CP(=O)(c1ccccc1)c1ccccc1`, the Potency entry was “inactive”.
The same measure, in the same setting: as for `C=C(C)CCCC(C)CCO` (stereo unspecified), the entry is “inactive”; as for `O=C(O)CCC(=O)C(=O)O`, “inactive”; as for `CC(C)=CCC1C(=O)N(c2ccccc2)N(c2ccccc2)C1=O`, “inactive”.
Same read-out and setting: as for `CC(=O)OCC[N+](C)(C)C`, the entry is “inactive”; as for `NCCNCCO`, “inactive”.
